# Measured values as given in publication PMC12701074.
# Assays:
# Assay in all cases: cross-linking mass spectrometry
# [1] = molecular target: MLLT10 (UniProt P55197); settings: SIA, in cells
# [2] = molecular target: MOB4 (UniProt Q9Y3A3); settings: SBAP, in cells
# [3] = molecular target: MT-ND3 (UniProt P03897); settings: in cells
# [4] = molecular target: NAA15 (UniProt Q9BXJ9); settings: SBAP;SIAB, in cells
# [5] = molecular target: NASP (UniProt P49321); settings: SBAP, in cells
# [6] = molecular target: NCAPH (UniProt Q15003); settings: SBAP;SIAB, in cells
# [7] = molecular target: NDUFA5 (UniProt Q16718); settings: SBAP;SIAB, in cells
# [8] = molecular target: NDUFS3 (UniProt O75489); settings: SIAB, in cells
# [9] = molecular target: NR2E1 (UniProt Q9Y466); settings: SBAP, in cells
# [10] = molecular target: NUP205 (UniProt Q92621); settings: SIA, in cells
# [11] = molecular target: PDE12 (UniProt Q6L8Q7); settings: SIA, in cells
# [12] = molecular target: PDIA3 (UniProt P30101); settings: SBAP, in cells
# [13] = molecular target: PGK2 (UniProt P07205); settings: SIA, in cells
# [14] = molecular target: PHF5A (UniProt Q7RTV0); settings: in cells
# [15] = molecular target: PKM (UniProt P14618); settings: SBAP, in cells
# [16] = molecular target: PLS3 (UniProt P13797); settings: SIAB, in cells
# [17] = molecular target: PMPCA (UniProt Q10713); settings: SBAP;SIAB, in cells
# [18] = molecular target: PPIA (UniProt P62937); settings: in cells
# [19] = molecular target: VIM (UniProt P08670); settings: in cells
# Chain of VIM (P08670 whole entry): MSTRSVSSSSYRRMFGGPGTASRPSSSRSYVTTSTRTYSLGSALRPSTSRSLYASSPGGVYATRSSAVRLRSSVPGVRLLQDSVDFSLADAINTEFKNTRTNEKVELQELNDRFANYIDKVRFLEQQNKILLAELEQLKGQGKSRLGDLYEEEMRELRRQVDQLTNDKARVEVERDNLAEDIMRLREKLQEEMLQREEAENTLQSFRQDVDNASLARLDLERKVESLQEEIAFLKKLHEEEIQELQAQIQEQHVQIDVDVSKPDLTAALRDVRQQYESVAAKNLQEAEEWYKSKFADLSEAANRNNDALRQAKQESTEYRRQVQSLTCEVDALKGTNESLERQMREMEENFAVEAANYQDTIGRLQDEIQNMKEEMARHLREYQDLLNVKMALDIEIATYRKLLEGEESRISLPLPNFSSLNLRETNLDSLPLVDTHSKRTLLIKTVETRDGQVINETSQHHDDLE
# Chain of NEFM, P07197 (P07197 whole entry): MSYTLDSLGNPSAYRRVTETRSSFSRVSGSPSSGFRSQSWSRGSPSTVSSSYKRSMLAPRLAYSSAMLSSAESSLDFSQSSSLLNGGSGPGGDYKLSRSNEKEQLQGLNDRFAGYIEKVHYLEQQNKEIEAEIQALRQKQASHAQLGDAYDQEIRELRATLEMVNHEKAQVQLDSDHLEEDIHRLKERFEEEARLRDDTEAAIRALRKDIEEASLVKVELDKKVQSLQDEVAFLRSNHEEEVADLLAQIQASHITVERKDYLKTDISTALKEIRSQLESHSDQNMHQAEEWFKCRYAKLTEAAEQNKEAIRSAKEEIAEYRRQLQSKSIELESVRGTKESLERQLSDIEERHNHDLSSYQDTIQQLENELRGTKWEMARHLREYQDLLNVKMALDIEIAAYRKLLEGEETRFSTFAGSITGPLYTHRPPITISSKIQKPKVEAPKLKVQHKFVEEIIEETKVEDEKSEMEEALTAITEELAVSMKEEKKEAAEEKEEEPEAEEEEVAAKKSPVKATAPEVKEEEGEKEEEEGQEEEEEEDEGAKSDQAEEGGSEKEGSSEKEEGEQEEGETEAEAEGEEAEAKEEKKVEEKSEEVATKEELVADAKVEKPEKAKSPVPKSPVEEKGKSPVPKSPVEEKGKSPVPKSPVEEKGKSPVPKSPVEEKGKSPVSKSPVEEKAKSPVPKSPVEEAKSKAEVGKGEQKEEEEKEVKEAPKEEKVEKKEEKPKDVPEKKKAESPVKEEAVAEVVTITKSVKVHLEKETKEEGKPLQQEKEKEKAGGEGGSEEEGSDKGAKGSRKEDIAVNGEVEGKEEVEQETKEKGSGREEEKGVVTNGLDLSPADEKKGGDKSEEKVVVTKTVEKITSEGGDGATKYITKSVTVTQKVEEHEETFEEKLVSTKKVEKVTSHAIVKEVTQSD
# Chain of MT-ND3 (P03897 whole entry): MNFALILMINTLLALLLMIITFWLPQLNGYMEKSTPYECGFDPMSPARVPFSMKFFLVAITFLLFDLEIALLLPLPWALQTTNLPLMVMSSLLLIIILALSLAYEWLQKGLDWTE
# Chain of PPIA (P62937 whole entry): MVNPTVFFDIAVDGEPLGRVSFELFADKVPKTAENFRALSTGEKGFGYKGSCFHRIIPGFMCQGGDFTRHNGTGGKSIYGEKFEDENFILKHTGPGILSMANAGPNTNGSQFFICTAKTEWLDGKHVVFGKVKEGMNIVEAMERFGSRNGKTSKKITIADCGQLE
# Chain of PHF5A (Q7RTV0 whole entry): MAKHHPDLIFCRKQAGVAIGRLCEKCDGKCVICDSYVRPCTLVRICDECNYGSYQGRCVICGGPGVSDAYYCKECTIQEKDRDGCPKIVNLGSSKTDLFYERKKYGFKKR
# Chain of NR2E1 (Q9Y466 whole entry): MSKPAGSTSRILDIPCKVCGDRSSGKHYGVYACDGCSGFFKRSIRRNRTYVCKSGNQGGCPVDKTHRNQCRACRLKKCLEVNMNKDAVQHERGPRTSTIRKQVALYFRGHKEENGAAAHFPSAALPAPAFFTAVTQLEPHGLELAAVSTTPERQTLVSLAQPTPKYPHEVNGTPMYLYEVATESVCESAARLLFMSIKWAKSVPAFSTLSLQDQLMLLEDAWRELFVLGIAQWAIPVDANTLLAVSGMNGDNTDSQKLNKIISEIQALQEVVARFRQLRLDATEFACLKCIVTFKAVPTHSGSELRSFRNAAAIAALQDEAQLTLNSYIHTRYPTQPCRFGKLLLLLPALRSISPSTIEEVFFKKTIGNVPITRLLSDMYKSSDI
# Chain of SF3B1, O75533 (O75533 whole entry): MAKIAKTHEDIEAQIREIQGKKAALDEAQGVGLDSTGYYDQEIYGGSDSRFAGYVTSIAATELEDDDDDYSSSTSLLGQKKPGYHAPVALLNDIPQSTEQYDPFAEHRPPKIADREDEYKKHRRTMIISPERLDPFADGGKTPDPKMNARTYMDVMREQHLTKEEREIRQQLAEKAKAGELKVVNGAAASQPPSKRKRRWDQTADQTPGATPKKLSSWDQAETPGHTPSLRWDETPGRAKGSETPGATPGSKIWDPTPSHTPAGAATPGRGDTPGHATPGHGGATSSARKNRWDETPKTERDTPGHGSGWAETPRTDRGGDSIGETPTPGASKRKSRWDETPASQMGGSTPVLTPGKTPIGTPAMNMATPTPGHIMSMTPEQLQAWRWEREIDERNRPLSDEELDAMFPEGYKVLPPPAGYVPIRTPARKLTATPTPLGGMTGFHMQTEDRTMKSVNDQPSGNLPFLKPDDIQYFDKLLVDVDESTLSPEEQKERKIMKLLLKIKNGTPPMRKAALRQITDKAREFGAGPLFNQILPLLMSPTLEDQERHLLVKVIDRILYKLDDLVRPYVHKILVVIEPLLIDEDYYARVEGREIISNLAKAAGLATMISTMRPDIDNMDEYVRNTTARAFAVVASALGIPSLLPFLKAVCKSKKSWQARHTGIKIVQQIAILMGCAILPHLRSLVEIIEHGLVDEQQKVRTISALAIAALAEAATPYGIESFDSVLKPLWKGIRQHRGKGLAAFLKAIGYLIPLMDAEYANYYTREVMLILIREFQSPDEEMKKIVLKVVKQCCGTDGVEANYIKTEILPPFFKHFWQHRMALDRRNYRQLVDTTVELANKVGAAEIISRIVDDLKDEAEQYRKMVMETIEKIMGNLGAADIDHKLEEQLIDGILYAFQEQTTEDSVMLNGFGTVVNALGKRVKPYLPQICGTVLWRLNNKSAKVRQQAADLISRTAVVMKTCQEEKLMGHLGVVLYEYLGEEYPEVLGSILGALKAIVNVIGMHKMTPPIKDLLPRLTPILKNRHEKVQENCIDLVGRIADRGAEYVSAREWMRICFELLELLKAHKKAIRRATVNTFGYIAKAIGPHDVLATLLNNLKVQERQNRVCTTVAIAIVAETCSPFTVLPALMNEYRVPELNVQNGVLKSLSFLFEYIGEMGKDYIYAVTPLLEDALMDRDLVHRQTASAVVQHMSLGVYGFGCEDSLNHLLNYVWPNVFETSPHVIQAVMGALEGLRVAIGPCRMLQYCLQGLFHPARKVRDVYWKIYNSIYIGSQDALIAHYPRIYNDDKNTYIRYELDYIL
# Chain of LCP1, P13796 (P13796 whole entry): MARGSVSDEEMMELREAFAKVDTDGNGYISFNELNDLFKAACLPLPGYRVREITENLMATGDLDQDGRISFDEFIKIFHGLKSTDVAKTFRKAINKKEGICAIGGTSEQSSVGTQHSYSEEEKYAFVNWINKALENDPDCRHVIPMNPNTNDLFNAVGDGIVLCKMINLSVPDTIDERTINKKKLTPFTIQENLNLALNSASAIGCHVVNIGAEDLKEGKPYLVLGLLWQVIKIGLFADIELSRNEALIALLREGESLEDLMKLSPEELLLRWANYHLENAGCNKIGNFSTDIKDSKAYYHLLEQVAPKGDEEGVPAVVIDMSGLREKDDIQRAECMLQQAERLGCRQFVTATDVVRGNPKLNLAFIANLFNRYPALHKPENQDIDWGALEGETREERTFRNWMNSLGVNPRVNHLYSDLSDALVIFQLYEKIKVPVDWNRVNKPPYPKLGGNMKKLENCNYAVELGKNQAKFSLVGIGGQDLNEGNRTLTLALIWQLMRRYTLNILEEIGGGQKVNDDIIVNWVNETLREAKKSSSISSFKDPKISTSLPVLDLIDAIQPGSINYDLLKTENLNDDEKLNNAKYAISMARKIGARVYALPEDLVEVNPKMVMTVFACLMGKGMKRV
# Chain of NDUFA2, O43678 (O43678 whole entry): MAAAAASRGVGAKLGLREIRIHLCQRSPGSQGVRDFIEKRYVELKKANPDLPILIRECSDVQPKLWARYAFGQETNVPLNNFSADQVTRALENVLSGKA
# Chain of PKM (P14618 whole entry): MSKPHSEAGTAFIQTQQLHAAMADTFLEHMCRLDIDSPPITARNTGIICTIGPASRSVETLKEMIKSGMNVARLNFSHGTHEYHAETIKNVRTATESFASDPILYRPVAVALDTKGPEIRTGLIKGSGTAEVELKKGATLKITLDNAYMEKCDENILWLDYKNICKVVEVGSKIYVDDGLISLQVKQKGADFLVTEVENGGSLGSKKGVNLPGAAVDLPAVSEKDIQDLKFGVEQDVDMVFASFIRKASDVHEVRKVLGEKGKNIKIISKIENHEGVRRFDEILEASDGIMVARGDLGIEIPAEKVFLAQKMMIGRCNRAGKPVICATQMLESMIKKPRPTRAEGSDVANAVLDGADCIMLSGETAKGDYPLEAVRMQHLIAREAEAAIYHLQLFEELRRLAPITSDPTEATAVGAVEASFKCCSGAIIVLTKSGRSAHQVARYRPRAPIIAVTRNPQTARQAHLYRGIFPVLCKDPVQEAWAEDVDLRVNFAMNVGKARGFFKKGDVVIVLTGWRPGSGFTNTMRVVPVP
# Chain of NAA10, P41227 (P41227 whole entry): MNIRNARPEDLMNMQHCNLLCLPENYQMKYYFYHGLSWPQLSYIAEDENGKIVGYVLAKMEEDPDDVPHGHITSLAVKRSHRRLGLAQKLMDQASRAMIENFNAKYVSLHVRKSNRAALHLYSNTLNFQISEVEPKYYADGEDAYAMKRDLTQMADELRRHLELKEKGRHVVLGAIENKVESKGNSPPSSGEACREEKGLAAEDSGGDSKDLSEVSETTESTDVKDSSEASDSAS
substance,measurement,setting,value
"RPL4, P36578",cross-linked residues,[1],K374 - C157
"STRN4, Q9NRL3",cross-linked residues,[2],K475 - C134
"NDUFS2, O75306",cross-linked residues,[3]; SBAP,K78 - C39
"NDUFS7, O75251",cross-linked residues,[3]; SIA;SIAB,K136 - C39
"NAA10, P41227",cross-linked residues,[4],K165 - C214
"HAT1, O14929",cross-linked residues,[5],C101 - K44
"SMC2, O95347",cross-linked residues,[6],C132 - K152
"NDUFA10, O95299",cross-linked residues,[7],K277 - C17
"NDUFA2, O43678",cross-linked residues,[8],C24 - K259
"YWHAG, P61981",cross-linked residues,[9],C112 - K53
"NUP98, P52948",cross-linked residues,[10],K1040 - C1216
"PPP2R5D, Q14738",cross-linked residues,[11],K589 - C119
"CALR, P27797",cross-linked residues,[12],C105 - K129
"PGK1, P00558",cross-linked residues,[13],C108 - K30
"SF3B1, O75533",cross-linked residues,[14]; SIA,K554 - C49
"SF3B3, Q15393",cross-linked residues,[14]; SIAB,K137 - C11
"AP3B1, O00203",cross-linked residues,[15],K386 - C49
"LCP1, P13796",cross-linked residues,[16],C101 - K91
"PMPCB, O75439",cross-linked residues,[17],K148 - C466
"PPIF, P30405",cross-linked residues,[18]; SBAP,K86 - C115
"NEFM, P07197",cross-linked residues,[18]; SIA,K223 - C115
same,cross-linked residues,[19]; SBAP;SIA;SIAB,K223 - C328
same,cross-linked residues,[19]; SIA,K208 - C328
same,cross-linked residues,[19]; SIA;SIAB,K53 - C328
